1 sequence from PMC7862700, “An all-to-all approach to the identification of sequence-specific readers for epigenetic DNA modifications on cytosine” can be followed below.

What all share (assay): DAPPL (digital affinity profiling via proximity ligation, sequencing); 10 mM Tris-HCl pH 7.5, 50 mM NaCl, 1 mM DTT, 4% glycerol, room temperature, 30 min; GST-TFs on glutathione beads, 16-mer random dsDNA library, 0.1% formaldehyde crosslink after washing; high values mean tight binding
The target in one assay is T1, FEV (Homo sapiens, UniProt Q99581 1-238).
T1 sequence: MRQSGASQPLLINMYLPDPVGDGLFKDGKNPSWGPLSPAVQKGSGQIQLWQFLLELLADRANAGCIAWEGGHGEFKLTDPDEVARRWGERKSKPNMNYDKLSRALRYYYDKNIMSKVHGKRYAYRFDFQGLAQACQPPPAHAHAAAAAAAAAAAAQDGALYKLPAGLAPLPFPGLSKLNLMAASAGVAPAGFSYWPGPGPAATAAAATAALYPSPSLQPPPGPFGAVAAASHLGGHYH
The conditions noted are these: protein: recombinant; tags: N-terminal GST; dsDNA, one strand shown. The procedure, abridged:
(§1)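 After expression in yeast as GST fusions, human transcription factors were bound to glutathione beads, DNA-barcoded and mixed with a tag-only sample. The pools were incubated with 200 nmole of a 16-mer random double-stranded DNA library in Tris/NaCl/DTT/glycerol buffer (30 min, room temperature), washed and crosslinked with 0.1% formaldehyde. Proximity ligation with BsaI/T4 ligase ran for 1 h at 37 °C, before PCR amplification and sequencing on an Illumina NextSeq500. Binding signal is a hexamer's read frequency for a factor divided by its frequency for the tag-only sample.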

A further assay has as its target ETV5 (Homo sapiens, UniProt P41161 1-510). Particulars: protein: recombinant; tags: N-terminal GST; dsDNA, one strand shown. An outline of the steps:
as §1

The target of the next assay is HSF1 (Homo sapiens, UniProt Q00613 1-529). The conditions noted are these: protein: recombinant; tags: N-terminal GST; chain copies: 3; dsDNA, one strand shown. An outline of the steps: as §1
The next assay has as its target T2, SPIC (Homo sapiens, UniProt Q8N5J4 1-248).
T2 sequence: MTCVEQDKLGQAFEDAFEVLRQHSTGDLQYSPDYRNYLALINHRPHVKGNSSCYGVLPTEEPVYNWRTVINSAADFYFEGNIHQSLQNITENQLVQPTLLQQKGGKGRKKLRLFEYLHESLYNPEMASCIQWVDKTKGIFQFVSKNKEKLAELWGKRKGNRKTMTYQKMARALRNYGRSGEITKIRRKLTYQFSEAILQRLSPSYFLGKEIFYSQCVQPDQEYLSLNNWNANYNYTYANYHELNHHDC
Particulars: protein: recombinant; tags: N-terminal GST; dsDNA, one strand shown. An outline of the steps:
as §1

A further assay concerns the target ELF4 (Homo sapiens, UniProt Q99607 1-663). Particulars: protein: recombinant; tags: N-terminal GST; dsDNA, one strand shown. An outline of the steps: as §1
The target of another assay is T3, ELK4 (Homo sapiens, UniProt P28324-2 1-405).
T3 sequence: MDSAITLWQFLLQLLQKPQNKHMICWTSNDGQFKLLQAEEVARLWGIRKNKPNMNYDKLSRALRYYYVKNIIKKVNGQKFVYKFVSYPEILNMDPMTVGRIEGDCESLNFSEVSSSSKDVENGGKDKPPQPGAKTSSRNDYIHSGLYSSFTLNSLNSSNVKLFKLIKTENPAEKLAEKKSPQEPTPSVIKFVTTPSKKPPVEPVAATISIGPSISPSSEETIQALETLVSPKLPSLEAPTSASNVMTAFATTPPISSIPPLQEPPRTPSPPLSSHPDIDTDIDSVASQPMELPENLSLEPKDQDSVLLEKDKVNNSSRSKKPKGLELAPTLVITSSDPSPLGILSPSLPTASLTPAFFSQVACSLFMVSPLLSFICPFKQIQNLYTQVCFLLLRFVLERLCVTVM
The conditions noted are these: protein: recombinant; tags: N-terminal GST; dsDNA, one strand shown. An outline of the steps:
as §1

Another assay deals with T4, ETV2 (Homo sapiens, UniProt O00321 1-342).
T4 sequence: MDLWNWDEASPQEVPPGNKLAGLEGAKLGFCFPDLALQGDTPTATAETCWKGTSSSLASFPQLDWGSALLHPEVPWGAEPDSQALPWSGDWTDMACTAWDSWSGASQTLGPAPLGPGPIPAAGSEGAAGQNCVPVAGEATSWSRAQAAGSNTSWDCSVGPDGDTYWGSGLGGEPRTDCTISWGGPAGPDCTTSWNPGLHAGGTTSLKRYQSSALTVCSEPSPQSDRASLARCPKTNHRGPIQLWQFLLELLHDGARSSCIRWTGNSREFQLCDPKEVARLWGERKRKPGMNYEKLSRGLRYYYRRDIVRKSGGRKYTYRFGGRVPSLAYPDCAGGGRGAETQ
Particulars: protein: recombinant; tags: N-terminal GST; dsDNA, one strand shown. The procedure, abridged: as §1

The target in a further assay is T5, ELF3 (Homo sapiens, UniProt P78545 1-371).
T5 sequence: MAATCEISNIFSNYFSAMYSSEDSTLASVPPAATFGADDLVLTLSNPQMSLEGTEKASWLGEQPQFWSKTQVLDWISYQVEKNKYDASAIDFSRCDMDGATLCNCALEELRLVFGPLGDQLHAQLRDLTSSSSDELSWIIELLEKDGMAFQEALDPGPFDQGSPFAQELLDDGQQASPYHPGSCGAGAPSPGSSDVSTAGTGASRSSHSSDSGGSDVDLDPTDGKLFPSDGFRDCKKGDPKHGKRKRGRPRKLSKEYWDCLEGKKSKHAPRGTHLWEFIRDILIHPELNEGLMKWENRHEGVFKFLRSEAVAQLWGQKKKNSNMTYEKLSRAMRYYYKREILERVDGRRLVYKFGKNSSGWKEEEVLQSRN
Particulars: protein: recombinant; tags: N-terminal GST; dsDNA, one strand shown. An outline of the steps:
as §1

The target of the next assay is CRX (Homo sapiens, UniProt O43186 1-299). The conditions noted are these: protein: recombinant; tags: N-terminal GST; dsDNA, one strand shown. The procedure, abridged:
as §1

Another assay addresses ETV1 (Homo sapiens, UniProt P50549 1-477). Particulars: protein: recombinant; tags: N-terminal GST; dsDNA, one strand shown. An outline of the steps: as §1
The next assay addresses T6, ERF (Homo sapiens, UniProt P50548 1-548).
T6 sequence: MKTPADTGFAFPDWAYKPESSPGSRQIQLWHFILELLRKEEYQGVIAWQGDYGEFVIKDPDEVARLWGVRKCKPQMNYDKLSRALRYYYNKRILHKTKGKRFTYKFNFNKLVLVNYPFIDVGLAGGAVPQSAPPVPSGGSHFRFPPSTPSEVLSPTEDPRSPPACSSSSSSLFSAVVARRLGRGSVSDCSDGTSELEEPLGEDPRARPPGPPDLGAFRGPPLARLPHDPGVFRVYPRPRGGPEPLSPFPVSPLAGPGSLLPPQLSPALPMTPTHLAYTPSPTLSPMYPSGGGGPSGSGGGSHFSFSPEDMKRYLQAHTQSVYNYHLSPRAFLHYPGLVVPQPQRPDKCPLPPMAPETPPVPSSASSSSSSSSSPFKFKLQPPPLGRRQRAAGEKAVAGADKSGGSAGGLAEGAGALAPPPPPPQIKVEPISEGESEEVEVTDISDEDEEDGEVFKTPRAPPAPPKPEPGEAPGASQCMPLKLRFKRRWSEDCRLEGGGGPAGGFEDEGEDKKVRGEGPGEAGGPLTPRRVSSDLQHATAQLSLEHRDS
The conditions noted are these: protein: recombinant; tags: N-terminal GST; dsDNA, one strand shown. An outline of the steps:
as §1

Another assay has as its target T7, ETV3L (Homo sapiens, UniProt Q6ZN32 1-361).
T7 sequence: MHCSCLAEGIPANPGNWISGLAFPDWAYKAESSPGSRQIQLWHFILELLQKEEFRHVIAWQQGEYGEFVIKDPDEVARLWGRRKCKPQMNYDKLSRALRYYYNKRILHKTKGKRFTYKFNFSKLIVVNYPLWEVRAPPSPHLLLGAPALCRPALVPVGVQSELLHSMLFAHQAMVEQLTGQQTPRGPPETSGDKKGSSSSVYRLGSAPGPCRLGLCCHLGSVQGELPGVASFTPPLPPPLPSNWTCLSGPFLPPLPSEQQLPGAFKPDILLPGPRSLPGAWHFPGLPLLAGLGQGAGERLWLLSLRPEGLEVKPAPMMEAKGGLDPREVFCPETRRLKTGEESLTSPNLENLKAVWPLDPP
The conditions noted are these: protein: recombinant; tags: N-terminal GST; dsDNA, one strand shown. An outline of the steps:
as §1

Another assay has as its target T8, ETS2 (Homo sapiens, UniProt P15036 1-469).
T8 sequence: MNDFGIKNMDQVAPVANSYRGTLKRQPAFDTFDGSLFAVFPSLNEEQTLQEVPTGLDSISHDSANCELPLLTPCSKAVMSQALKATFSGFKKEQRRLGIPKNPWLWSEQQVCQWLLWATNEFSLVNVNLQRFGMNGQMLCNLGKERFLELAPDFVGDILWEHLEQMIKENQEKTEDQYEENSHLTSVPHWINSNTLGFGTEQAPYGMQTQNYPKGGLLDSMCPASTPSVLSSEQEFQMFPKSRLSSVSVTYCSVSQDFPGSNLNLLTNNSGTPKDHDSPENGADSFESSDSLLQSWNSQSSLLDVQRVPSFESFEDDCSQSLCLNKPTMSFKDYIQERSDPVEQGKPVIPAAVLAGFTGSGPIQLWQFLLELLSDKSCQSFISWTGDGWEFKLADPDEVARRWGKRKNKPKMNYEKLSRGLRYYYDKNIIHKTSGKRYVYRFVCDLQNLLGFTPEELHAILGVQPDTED
Particulars: protein: recombinant; tags: N-terminal GST; dsDNA, one strand shown. The procedure, abridged: as §1

The target of another assay is T9, SPDEF (Homo sapiens, UniProt O95238 1-335).
T9 sequence: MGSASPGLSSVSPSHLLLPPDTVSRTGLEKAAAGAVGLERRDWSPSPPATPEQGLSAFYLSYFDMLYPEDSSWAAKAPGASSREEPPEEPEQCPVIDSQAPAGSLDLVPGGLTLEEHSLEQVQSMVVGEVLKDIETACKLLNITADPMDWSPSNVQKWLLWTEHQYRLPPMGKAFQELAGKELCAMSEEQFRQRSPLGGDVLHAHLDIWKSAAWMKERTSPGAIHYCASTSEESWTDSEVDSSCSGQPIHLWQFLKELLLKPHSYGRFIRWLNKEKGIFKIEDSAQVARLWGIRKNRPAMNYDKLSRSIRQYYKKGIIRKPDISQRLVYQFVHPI
Particulars: protein: recombinant; tags: N-terminal GST; dsDNA, one strand shown. An outline of the steps:
as §1

For another assay, the target named is T10, ETV7 (Homo sapiens, UniProt Q9Y603 1-341).
T10 sequence: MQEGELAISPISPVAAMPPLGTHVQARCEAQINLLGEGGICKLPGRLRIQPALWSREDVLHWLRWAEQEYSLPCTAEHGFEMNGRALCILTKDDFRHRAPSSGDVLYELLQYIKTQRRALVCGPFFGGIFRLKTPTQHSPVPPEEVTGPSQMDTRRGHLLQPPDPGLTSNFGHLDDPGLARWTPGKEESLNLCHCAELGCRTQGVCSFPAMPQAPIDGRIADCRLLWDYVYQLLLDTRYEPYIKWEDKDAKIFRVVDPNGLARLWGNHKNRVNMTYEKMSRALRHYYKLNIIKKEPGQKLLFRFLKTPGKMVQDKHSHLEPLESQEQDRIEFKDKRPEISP
The conditions noted are these: protein: recombinant; tags: N-terminal GST; dsDNA, one strand shown. An outline of the steps:
as §1

A further assay addresses T11, ELF5 (Homo sapiens, UniProt Q9UKW6-2 1-255).
T11 sequence: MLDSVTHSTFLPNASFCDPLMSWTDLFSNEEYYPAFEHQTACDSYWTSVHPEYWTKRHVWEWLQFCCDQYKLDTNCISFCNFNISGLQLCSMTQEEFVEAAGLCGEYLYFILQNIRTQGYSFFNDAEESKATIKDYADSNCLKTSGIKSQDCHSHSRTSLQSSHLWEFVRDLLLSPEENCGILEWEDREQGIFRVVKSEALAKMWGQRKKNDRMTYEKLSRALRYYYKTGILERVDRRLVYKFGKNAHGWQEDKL
The conditions noted are these: protein: recombinant; tags: N-terminal GST; dsDNA, one strand shown. The procedure, abridged:
as §1

A further assay concerns the target T12, ETV3 (Homo sapiens, UniProt P41162-2 1-143).
T12 sequence: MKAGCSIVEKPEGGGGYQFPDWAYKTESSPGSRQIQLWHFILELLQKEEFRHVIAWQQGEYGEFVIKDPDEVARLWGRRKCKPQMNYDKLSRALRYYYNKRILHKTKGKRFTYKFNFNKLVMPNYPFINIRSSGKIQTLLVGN
Particulars: protein: recombinant; tags: N-terminal GST; dsDNA, one strand shown. The procedure, abridged:
as §1

The next assay has as its target ETV6 (Homo sapiens, UniProt P41212 1-452). Particulars: protein: recombinant; tags: N-terminal GST; dsDNA, one strand shown. The procedure, abridged:
as §1

ETV1, sequence (P50549 whole entry): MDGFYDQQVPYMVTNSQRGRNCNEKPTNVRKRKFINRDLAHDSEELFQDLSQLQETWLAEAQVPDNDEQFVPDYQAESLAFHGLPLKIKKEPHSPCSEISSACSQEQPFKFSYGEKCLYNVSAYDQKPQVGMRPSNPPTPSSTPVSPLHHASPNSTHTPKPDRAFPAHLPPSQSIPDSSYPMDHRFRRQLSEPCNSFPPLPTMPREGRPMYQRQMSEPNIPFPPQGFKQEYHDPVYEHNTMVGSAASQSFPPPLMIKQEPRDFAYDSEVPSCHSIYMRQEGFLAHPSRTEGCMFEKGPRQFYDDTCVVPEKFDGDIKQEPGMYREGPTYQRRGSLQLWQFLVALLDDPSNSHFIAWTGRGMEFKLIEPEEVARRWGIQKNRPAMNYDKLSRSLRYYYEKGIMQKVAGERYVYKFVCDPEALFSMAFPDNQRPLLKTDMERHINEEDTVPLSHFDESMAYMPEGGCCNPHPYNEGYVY
ETV6, sequence (P41212 whole entry): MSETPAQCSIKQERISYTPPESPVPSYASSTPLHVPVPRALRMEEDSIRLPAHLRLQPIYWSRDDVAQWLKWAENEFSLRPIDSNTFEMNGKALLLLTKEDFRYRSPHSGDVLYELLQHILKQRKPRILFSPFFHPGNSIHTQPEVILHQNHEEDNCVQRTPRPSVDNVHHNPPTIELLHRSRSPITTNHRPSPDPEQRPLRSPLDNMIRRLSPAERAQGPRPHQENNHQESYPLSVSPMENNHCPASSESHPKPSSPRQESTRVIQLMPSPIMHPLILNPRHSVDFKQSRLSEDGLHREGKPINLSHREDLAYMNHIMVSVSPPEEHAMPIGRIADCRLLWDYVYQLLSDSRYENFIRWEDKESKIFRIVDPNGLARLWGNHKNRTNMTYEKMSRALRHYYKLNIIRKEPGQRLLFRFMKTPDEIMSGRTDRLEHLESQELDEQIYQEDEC
CRX, sequence (O43186 whole entry): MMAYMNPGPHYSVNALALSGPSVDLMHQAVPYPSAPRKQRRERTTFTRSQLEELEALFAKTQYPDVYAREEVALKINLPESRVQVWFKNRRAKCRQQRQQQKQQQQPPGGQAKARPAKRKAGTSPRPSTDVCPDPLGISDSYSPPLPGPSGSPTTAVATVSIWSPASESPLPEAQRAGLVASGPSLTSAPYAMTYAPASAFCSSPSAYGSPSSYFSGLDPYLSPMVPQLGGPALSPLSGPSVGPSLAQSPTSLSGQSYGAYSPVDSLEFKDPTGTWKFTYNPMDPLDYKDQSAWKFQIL
ELF4, sequence (Q99607 whole entry): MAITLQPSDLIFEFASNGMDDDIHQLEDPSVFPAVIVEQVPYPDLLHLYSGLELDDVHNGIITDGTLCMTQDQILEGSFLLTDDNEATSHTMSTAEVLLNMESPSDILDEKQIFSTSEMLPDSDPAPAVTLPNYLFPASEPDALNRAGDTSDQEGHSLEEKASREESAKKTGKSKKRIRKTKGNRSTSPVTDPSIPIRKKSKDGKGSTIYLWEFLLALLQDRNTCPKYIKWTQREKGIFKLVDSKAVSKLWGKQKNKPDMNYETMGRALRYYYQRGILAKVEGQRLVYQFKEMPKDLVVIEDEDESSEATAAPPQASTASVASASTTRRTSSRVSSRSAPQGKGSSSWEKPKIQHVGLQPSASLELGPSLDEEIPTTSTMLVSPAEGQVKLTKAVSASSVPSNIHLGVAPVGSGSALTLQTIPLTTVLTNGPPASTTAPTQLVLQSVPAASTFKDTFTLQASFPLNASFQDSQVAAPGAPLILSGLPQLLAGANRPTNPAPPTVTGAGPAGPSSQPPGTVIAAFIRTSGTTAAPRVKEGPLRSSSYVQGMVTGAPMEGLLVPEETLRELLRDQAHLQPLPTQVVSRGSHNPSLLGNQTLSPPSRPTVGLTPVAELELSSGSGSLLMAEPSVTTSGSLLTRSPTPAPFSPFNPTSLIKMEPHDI
ETV5, sequence (P41161 whole entry): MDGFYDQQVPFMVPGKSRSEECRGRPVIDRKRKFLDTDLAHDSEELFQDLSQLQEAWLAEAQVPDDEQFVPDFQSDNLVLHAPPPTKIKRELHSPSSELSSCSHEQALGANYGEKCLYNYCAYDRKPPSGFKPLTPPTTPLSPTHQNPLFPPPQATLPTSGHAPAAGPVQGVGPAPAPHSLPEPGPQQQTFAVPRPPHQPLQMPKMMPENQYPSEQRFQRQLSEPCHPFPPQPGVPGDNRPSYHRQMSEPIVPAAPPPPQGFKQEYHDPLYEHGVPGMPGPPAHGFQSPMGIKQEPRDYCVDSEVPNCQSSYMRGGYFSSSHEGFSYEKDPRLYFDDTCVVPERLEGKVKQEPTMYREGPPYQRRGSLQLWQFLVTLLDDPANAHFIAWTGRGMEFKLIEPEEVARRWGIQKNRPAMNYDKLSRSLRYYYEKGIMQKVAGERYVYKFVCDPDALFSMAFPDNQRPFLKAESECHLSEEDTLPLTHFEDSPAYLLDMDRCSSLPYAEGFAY
HSF1, sequence (Q00613 whole entry): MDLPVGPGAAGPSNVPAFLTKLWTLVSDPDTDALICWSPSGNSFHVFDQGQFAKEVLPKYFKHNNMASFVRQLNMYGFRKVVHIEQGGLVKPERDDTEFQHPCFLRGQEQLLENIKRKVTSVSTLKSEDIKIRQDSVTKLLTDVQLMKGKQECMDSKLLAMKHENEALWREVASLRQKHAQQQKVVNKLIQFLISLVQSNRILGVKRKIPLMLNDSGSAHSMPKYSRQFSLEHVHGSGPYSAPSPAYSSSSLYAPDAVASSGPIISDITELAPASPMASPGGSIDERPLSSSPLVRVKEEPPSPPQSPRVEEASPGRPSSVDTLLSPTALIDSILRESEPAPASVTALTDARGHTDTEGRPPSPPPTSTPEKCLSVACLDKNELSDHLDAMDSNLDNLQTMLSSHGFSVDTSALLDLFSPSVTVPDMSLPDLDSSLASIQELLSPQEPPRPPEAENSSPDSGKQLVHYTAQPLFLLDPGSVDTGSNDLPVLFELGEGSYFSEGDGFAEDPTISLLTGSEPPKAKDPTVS

For the sequence ATGATA, the binding signal in the assay with FEV is 1.25 fold enrichment (6-mer frequency, TF over GST control); in the assay with ETV5, 1.17 fold enrichment (6-mer frequency, TF over GST control); with HSF1 it was 1.23 fold enrichment (6-mer frequency, TF over GST control); in the assay with SPIC, 1.07 fold enrichment (6-mer frequency, TF over GST control); with ELF4 it was 1.26 fold enrichment (6-mer frequency, TF over GST control); with ELK4, 1.27 fold enrichment (6-mer frequency, TF over GST control). Further, the binding signal is 1.2 fold enrichment (6-mer frequency, TF over GST control) with ETV2; 1.21 fold enrichment (6-mer frequency, TF over GST control) with ELF3; 1.39 fold enrichment (6-mer frequency, TF over GST control) with CRX; 1.17 fold enrichment (6-mer frequency, TF over GST control) in the assay with ETV1; 1.21 fold enrichment (6-mer frequency, TF over GST control) in the assay with ERF; 1.22 fold enrichment (6-mer frequency, TF over GST control) in the assay with ETV3L. Also, the binding signal was 1.17 fold enrichment (6-mer frequency, TF over GST control) with ETS2; 1.22 fold enrichment (6-mer frequency, TF over GST control) with SPDEF; 1.16 fold enrichment (6-mer frequency, TF over GST control) with ETV7; 1.23 fold enrichment (6-mer frequency, TF over GST control) with ELF5; 1.2 fold enrichment (6-mer frequency, TF over GST control) with ETV3; 1.18 fold enrichment (6-mer frequency, TF over GST control) in the assay with ETV6.
